Test results from the supplement of paper PMC6555819.

How the values were obtained:
Experiment in all cases: PBM binding z-score (relative to random genomic background probes); higher = stronger binding; sequences stand for … in GC…GCGATTGACAGCGTAGAATGAAGG
[1] = system: FXR:RXRa (NR concentration 270 nM, RXRa partner concentration 90 nM)
Method in brief: (§1)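 For binding z-scores, the reference was random background probes on custom Agilent 4×180K protein-binding microarrays. These arrays were incubated 1 h with ligand-free nuclear receptor dimers in PBS pH 7.4, 2% milk, 0.02% Triton X-100, 1 mM DTT, 0.2 mg/mL BSA and 0.4 mg/ml salmon testes DNA. Fluorescence was scanned after antibody detection of each partner (one per run) and regression-normalized.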

[2] = system: LXRa:RXRa (NR concentration 270 nM, RXRa partner concentration 90 nM)
Method in brief: as §1

[3] = system: LXRa homodimer (NR concentration 270 nM)
Method in brief: as §1

[4] = system: LXRb:RXRa (NR concentration 270 nM, RXRa partner concentration 90 nM)
Method in brief: as §1

[5] = system: LXRb homodimer (NR concentration 270 nM)
Method in brief: as §1

[6] = system: PPARa:RXRa (NR concentration 270 nM, RXRa partner concentration 90 nM)
Method in brief: as §1

[7] = system: PPARg:RXRa (NR concentration 180 nM, RXRa partner concentration 90 nM)
Method in brief: as §1

[8] = system: PPARg:RXRa 270nM:90nM, anti-RXR (NR concentration 270 nM, RXRa partner concentration 90 nM)
Method in brief: as §1

[9] = system: PPARg:RXRa 30nM:10nM, anti-RXR (NR concentration 30 nM, RXRa partner concentration 10 nM)
Method in brief: as §1

[10] = system: PPARg:RXRa 90nM:30nM, anti-RXR (NR concentration 90 nM, RXRa partner concentration 30 nM)
Method in brief: as §1

GCTACTTGGTCAGTAAAAGGTCACACACCGGTCG
PBM binding z-score [1]: 3.65
PBM binding z-score [2]: 4.51
PBM binding z-score [3]: 4.98
PBM binding z-score [4]: 4.37
PBM binding z-score [5]: 1.61
PBM binding z-score [6]: 4.59
PBM binding z-score [7]: 3.39
PBM binding z-score [8]: 4.65
PBM binding z-score [9]: 2.3
PBM binding z-score [10]: 4.1

ATCGAAAGGTCTAGGTGAGTATAGAGAAAGGGAA
PBM binding z-score [1]: 0.504
PBM binding z-score [2]: 0.836
PBM binding z-score [3]: 0.254
PBM binding z-score [4]: 0.163
PBM binding z-score [5]: 0.443
PBM binding z-score [6]: 0.539
PBM binding z-score [7]: 0.509
PBM binding z-score [8]: 0.366
PBM binding z-score [9]: 0.34
PBM binding z-score [10]: 0.331

ACAGACAGGTGACTGAAGGTAACTCAGCTGGACG
PBM binding z-score [1]: 0.0674
PBM binding z-score [2]: 0.59
PBM binding z-score [3]: -0.72
PBM binding z-score [4]: -0.364
PBM binding z-score [5]: -1.02
PBM binding z-score [6]: 0.299
PBM binding z-score [7]: 0.781
PBM binding z-score [8]: 0.364
PBM binding z-score [9]: -0.0254
PBM binding z-score [10]: 0.262

CTACCAAGGTGAACAAGGTCGTTGCTTACTATTC
PBM binding z-score [1]: 1.51
PBM binding z-score [2]: 1.61
PBM binding z-score [3]: 0.37
PBM binding z-score [4]: 2.11
PBM binding z-score [5]: -0.314
PBM binding z-score [6]: 2.55
PBM binding z-score [7]: 0.964
PBM binding z-score [8]: 1.34
PBM binding z-score [9]: -0.119
PBM binding z-score [10]: 0.845

ACAGAAAGGTGATGAAGGTAACTCAGGCTATCAT
PBM binding z-score [1]: 0.335
PBM binding z-score [2]: 0.618
PBM binding z-score [3]: 0.115
PBM binding z-score [4]: 0.477
PBM binding z-score [5]: -0.456
PBM binding z-score [6]: 1.51
PBM binding z-score [7]: 1.02
PBM binding z-score [8]: 1.12
PBM binding z-score [9]: 0.27
PBM binding z-score [10]: 0.787

TAGTCTAGGTCATTGGGCCAGTATAGTACGCATC
PBM binding z-score [1]: 4.44
PBM binding z-score [2]: 4.2
PBM binding z-score [3]: 2.26
PBM binding z-score [4]: 2.54
PBM binding z-score [5]: 2.53
PBM binding z-score [6]: 4.28
PBM binding z-score [7]: 5.91
PBM binding z-score [8]: 4.82
PBM binding z-score [9]: 3
PBM binding z-score [10]: 4.56

CCTAGTTAGTCAAGGTCACACACGCTATAGGTAC
PBM binding z-score [1]: 4.07
PBM binding z-score [2]: 4.91
PBM binding z-score [3]: 3.93
PBM binding z-score [4]: 3.98
PBM binding z-score [5]: 1.49
PBM binding z-score [6]: 3.99
PBM binding z-score [7]: 2.29
PBM binding z-score [8]: 2.75
PBM binding z-score [9]: 1.02
PBM binding z-score [10]: 1.79

TCAGACAGGTCAAGGTAACTCAGGTACGCAGTCG
PBM binding z-score [1]: 4.86
PBM binding z-score [2]: 4.63
PBM binding z-score [3]: 0.984
PBM binding z-score [4]: 3.22
PBM binding z-score [5]: 0.435
PBM binding z-score [6]: 4.62
PBM binding z-score [7]: 3.57
PBM binding z-score [8]: 4.27
PBM binding z-score [9]: 3.93
PBM binding z-score [10]: 4.13

GCTTGTAGATCAAGGTTAAGAATGACTAAGCTAA
PBM binding z-score [1]: 0.096
PBM binding z-score [2]: 0.324
PBM binding z-score [3]: -0.618
PBM binding z-score [4]: 0.368
PBM binding z-score [5]: -0.604
PBM binding z-score [6]: 1.37
PBM binding z-score [7]: 1.3
PBM binding z-score [8]: 1.95
PBM binding z-score [9]: 0.416
PBM binding z-score [10]: 1.72

CGTAGCAGGCCAGGGTCACTCAAGCATTTCGCTT
PBM binding z-score [1]: 2.18
PBM binding z-score [2]: 1.78
PBM binding z-score [3]: -0.329
PBM binding z-score [4]: 2.14
PBM binding z-score [5]: -1.14
PBM binding z-score [6]: 2.89
PBM binding z-score [7]: 0.663
PBM binding z-score [8]: 1.49
PBM binding z-score [9]: -0.228
PBM binding z-score [10]: 0.716

AGAGACAGGTGATGAAGGTAACTCAGGCTATCAT
PBM binding z-score [1]: 0.266
PBM binding z-score [2]: 0.0997
PBM binding z-score [3]: 0.0687
PBM binding z-score [4]: 0.476
PBM binding z-score [5]: 0.372
PBM binding z-score [6]: 0.328
PBM binding z-score [7]: 0.629
PBM binding z-score [8]: 0.513
PBM binding z-score [9]: 0.448
PBM binding z-score [10]: 0.733

CCTGCTAGGTCAATGGTCCGCTAAAGCAGCTCGC
PBM binding z-score [1]: 2.77
PBM binding z-score [2]: 2.19
PBM binding z-score [3]: -0.135
PBM binding z-score [4]: 1.19
PBM binding z-score [5]: -0.102
PBM binding z-score [6]: 2.6
PBM binding z-score [7]: 2.12
PBM binding z-score [8]: 2.94
PBM binding z-score [9]: 0.46
PBM binding z-score [10]: 1.87

ACTAGCAGGCCAAGGGACACTCAAGATTAGTCCG
PBM binding z-score [1]: -0.455
PBM binding z-score [2]: -0.514
PBM binding z-score [3]: -0.423
PBM binding z-score [4]: -0.897
PBM binding z-score [5]: -0.655
PBM binding z-score [6]: -0.248
PBM binding z-score [7]: 1.88
PBM binding z-score [8]: 1.99
PBM binding z-score [9]: 0.906
PBM binding z-score [10]: 1.86

TCTTGTAGATCAGCAGGTTACGAAAGCTGGCCAA
PBM binding z-score [1]: 0.0711
PBM binding z-score [2]: -0.119
PBM binding z-score [3]: -0.159
PBM binding z-score [4]: 0.185
PBM binding z-score [5]: -0.369
PBM binding z-score [6]: 0.613
PBM binding z-score [7]: -0.304
PBM binding z-score [8]: 1.48
PBM binding z-score [9]: 2.34
PBM binding z-score [10]: 1.87

CGTGCAAGGTCAATGCTAGGTCAGTGAAAGCATT
PBM binding z-score [1]: 6.79
PBM binding z-score [2]: 5.7
PBM binding z-score [3]: 1.91
PBM binding z-score [4]: 4.42
PBM binding z-score [5]: 0.212
PBM binding z-score [6]: 5.53
PBM binding z-score [7]: 4.26
PBM binding z-score [8]: 5.03
PBM binding z-score [9]: 1.47
PBM binding z-score [10]: 3.77

GGAACAAGGGCAAAGTTGATAGCATCTGTCGACG
PBM binding z-score [1]: 0.623
PBM binding z-score [2]: 0.618
PBM binding z-score [3]: -0.274
PBM binding z-score [4]: 0.612
PBM binding z-score [5]: -0.0187
PBM binding z-score [6]: 3.56
PBM binding z-score [7]: 5.8
PBM binding z-score [8]: 6.3
PBM binding z-score [9]: 5.66
PBM binding z-score [10]: 6.8

TAGCCTAGGTCATTCAAGGGCCAGTATAGAAAGC
PBM binding z-score [1]: 4.72
PBM binding z-score [2]: 3.99
PBM binding z-score [3]: 0.681
PBM binding z-score [4]: 2.5
PBM binding z-score [5]: 0.527
PBM binding z-score [6]: 3.79
PBM binding z-score [7]: 1.97
PBM binding z-score [8]: 2.25
PBM binding z-score [9]: 0.523
PBM binding z-score [10]: 1.88

ATATGTAGGTTAGCTGGGGTCATGCAGACTAGGC
PBM binding z-score [1]: 4.32
PBM binding z-score [2]: 5.63
PBM binding z-score [3]: 1.92
PBM binding z-score [4]: 4.51
PBM binding z-score [5]: 0.764
PBM binding z-score [6]: 5.44
PBM binding z-score [7]: 6.19
PBM binding z-score [8]: 5.5
PBM binding z-score [9]: 3.22
PBM binding z-score [10]: 5.13

CCGACTGGGGAATAAGGTTACCATAAGCCAGCCC
PBM binding z-score [1]: 0.215
PBM binding z-score [2]: 1.7
PBM binding z-score [3]: -0.22
PBM binding z-score [4]: 0.69
PBM binding z-score [5]: -0.763
PBM binding z-score [6]: 1.35
PBM binding z-score [7]: 1.09
PBM binding z-score [8]: 1.47
PBM binding z-score [9]: 0.215
PBM binding z-score [10]: 1.03
